Screening data: PubChem BioAssay, several laboratories
Calb FLC: C. albicans growth modulation with fluconazole; C. albicans CaCi-2 (fluconazole-resistant clinical isolate) + fluconazole, Alamar Blue growth, 48 h; AID 1979; growth inhibition, % (concentration not given with the values); actives 0.57% (n = 300,000);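 active = growth inhibition above about 58% in most replicates, limit read from the data, passing the limit was not always enough; inconclusive = exactly half the replicates above a set limit; inactive = most replicates below a set limit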;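 note: all wells also contain fluconazole at 8 µg/ml as a sub-toxic cotreatment; 0% = median of DMSO wells and 100% = median of geldanamycin control wells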
PP1 inh: blocks human PP1-alpha phosphatase, a PP5 counter-screen; inhibition, % at 6.7 µM; P62136; purified PP1alpha, OMFP fluorescence; actives 0.9% (n = 320,000);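 active = inhibition above the mean inhibition of all tested compounds plus 3 SD, computed separately for each screening campaign, cut at about 15% in these data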
ALR inh: human ALR oxidase inhibition via reduced H2O2; P55789; purified ALR, DTT oxidation, H2O2 HRP-luminol luminescence; inhibition, % (no concentration beside the values); actives 3.8% (n = 290,000); AID 485317;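 active = mean replicate inhibition above about 79%, with every replicate also reaching it, limit read from the data; inconclusive = only one of the two criteria met; inactive = mean below limit and not every replicate reaching it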
Target sequence (P55789 whole entry, looked up): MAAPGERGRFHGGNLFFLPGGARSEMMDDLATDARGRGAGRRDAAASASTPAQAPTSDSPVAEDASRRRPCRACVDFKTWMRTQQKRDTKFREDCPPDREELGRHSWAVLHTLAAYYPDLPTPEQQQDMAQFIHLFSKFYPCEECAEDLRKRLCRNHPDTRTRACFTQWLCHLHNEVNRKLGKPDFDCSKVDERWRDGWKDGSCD
PP5 inh: inhibitors of human protein phosphatase 5 (PP5); P53041; purified PP5c, OMFP substrate fluorescence; inhibition, % at 6.7 µM; actives 0.18% (n = 320,000);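 active = inhibition above the campaign's mean inhibition across all tested compounds plus 3 SD, cut at about 9.5% in these data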;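 note: 0% = DMSO only and 100% = 100 µM cantharidin control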
CSC inhib: cancer stem cell inhibition. cancer stem cell-like cells viability, luminescence. inhibition, % at 7.5 µM. actives 1.1% (n = 300,000); in the data active = inhibition above about 75%; inconclusive = no clear call, values can overlap the other calls; tested in HMLE shEcad cells
* marks the source's active call; other numbers are inactive results; ? = inconclusive; . = no result shown. Compounds with a hit are over-represented: about 5.4% of the library has one in this group of screens.

SMILES	Calb FLC	PP1 inh	ALR inh	PP5 inh	CSC inhib
COC(=O)C(C)Sc1nnc(Cc2cc(=O)[nH]c(=O)[nH]2)n1-c1cc(C)ccc1C (stereo not given)	14	-4	91*	1	-7
CC(=O)C1=C(c2ccccc2)NC(=O)NC1c1ccc(O)c(O)c1 (stereo not given)	36	-6	99*	-2	-11
O=C(CCl)c1cc2c3c(c1)CC(=O)N3CCC2	1	-5	98*	3	-5
COc1cc(OC)c2ccc(=O)oc2c1C(CCN1CCCC1)c1ccc(N(C)C)cc1 (stereo not given)	-19	1	98*	1	-5
NC(=O)CC(NC(=O)c1cccc(Br)c1)c1ccc(N2CCN(c3ccc(F)cc3)CC2)c([N+](=O)[O-])c1 (stereo not given)	-18	2	0	1	-1
O=C(Nc1ccccn1)c1cc2ccccc2cc1O	2	0	-1	0	6
Cn1c(N2CCOCC2)c(/C=N/OC(=O)c2cccnc2Cl)c2ccccc21	-30	.	.	.	.
Cc1ccc2oc(=O)c(/C=C(\O)CC(C)C)nc2c1	31	1	82*	3	0
CCc1c(C)[nH]n(-c2nc(-c3ccccc3)cs2)c1=O	34	-1	97*	1	-35
COc1ccc(-c2csc(C3=C(O)CN(Cc4ccc(S(N)(=O)=O)cc4)C3=N)n2)cc1OC	0	-5	-14	-2	-15
CN1CCc2c(sc3nc(SCC(=O)NCc4ccco4)n(-c4ccccc4)c(=O)c23)C1	18	8	34	3	-8
CCn1c2ccccc2c2cc(NC(=O)CSc3nnc(C4CC4)n3Cc3ccco3)ccc21	2	8	98*	5	-1
COc1ccc(NS(=O)(=O)c2cc(-c3cnc(C4CC4)o3)ccc2C)cc1	2	2	2	4	80*
CN(CC1CCCO1)S(=O)(=O)c1ccc(C(=O)Nc2ccc3c(c2)OCO3)cc1 (stereo not given)	1	-3	-8	0	-6
Clc1ccc2c(N/N=C/c3ccc(Br)cc3)ccnc2c1	4	11	-45	5	98*
COc1cccc(N/N=C/c2cccc(Br)c2O)c1	-7	-2	99*	-1	44
O=C(NCc1cccs1)c1cc(-c2cccc(Cl)c2)on1	11	4	-14	1	-7
N#CCCN(Cc1ccccc1)C(=S)NC(=O)c1ccccc1	-4	0	98*	0	6
CC(C)N1CC(C(=O)Nc2cc(Cl)cc(Cl)c2)CC1=O (stereo not given)	-12	6	-10	-3	-2
O=C(O)c1ccn2c(C(=O)c3ccccc3)c(-c3ccccc3)cc2c1	-3	3	10	1	-2
C=CC[n+]1c(C)csc1Nc1ccc(C(=O)O)cc1	6	0	65	0	9
O=C(N[C@@H](Cc1ccccc1)C(=O)OCc1ccccc1)c1nc[nH]c1C(=O)NC(c1ccccc1)c1ccccc1	-2	17*	1	5	-1
Cc1cccc2nc(-c3ccco3)c(Nc3ccccc3)n12	2	3	.	-2	5
Cc1cc(-c2c(C)[nH]n(-c3ccccc3)c2=O)n[nH]1	-14	-2	81*	3	0
CC(C)(C)C(=O)NC1(C(F)(F)F)C(=O)Nc2c1c(=O)[nH]c(=O)n2Cc1ccco1 (stereo not given)	9	-2	0	2	10
SMILES	Calb FLC	PP1 inh	ALR inh	PP5 inh	CSC inhib
COc1ccc(OCCCC(=O)NCCc2ccc(OC)c(OC)c2)cc1	-1	-2	-2	4	-7
C[C@@H](NC(=O)c1nc[nH]c1C(=O)N[C@@H](Cc1ccccc1)C(=O)OCc1ccccc1)c1ccccc1	8	8	-5	-4	.
CCOC(=O)c1cn(CC)c2cc(N3CCN(C)CC3)c(F)cc2c1=O	-3	-1	-6	2	-16
Nc1nnc(N2CCc3ccccc32)s1	-2	-3	99*	0	-25
COc1cccc(OCc2cc(/C=N/n3cncn3)ccc2OC)c1	8	4	-5	2	3
CN(C)c1ccc(/C=N/NC(=O)CCc2c[nH]c3ccccc23)cc1	1	-3	98*	2	6
O=C(NCc1cn(-c2ccccc2)nc1-c1ccccc1)c1cc([N+](=O)[O-])cc([N+](=O)[O-])c1	9	-2	-10	1	-4
C/C(=N\NC(=O)c1cccc(N/N=C(\C)c2ccco2)c1)c1ccco1	-16	.	.	.	.
CCCCC(=O)Nc1ccc(NCc2ccc(C)s2)cc1	7	7	97*	4	-14
Cc1cccc(NC(=O)CSCC(=O)Nc2ccccc2N2CCCCC2)c1	-1	-2	-9	3	-1
CN(C)c1ccc(NC(=O)COC(=O)c2cc(=O)c3ccccc3o2)cc1	20	-3	99*	3	-4
ClCc1cc2ccccc2nc1Cl	0	2	-5	0	-7
